Assay outcomes as filed in PubChem BioAssay.
Rows were chosen to be rich in hits. Some 1.9% of all compounds tested hit in one or more screens of this group.
SSB-PriA inh: blocks PriA binding to SSB C-terminal tail | AlphaScreen SSBct-PriA binding, biotinylated peptide | inhibition, % at 33 µM | 430,000 tested, 0.6% active; in the data active = inhibition mostly above about 37%, no sharp cut-off; inactive = mostly below about 20%;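 also: plate controls were negative control peptide for no effect and reference peptide for full effect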
PrPC TRFRET: reduces human prion protein on the cell surface. cell surface PrPC, TR-FRET read-out. P04156. AID 720596. inhibition, % at 13.8 µM. 370,000 tested, 0.43% active; in the data active = inhibition above about 24%; also: 0% = median of the test wells and 100% = reference compound wells
PfHsp40 rescue: rescue of PfHsp40-mediated yeast toxicity | S. cerevisiae expressing PfHsp40, growth rescue, ATP luminescence | 340,000 tested, 0.68% active | growth rescue, % at 12.5 µM; in the data active = growth rescue above about 28%, passing the limit was not always enough;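 also: yeast W303a lacking pdr1 and pdr3 grown in galactose medium; growth measured after three days at 30 °C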
PrP UTR inh: suppresses PrP 5' UTR mRNA reporter expression; 340,000 tested, 0.35% active; inhibition, % (test concentration not listed); cell-based PrP 5' UTR mRNA reporter, plate reader; in the data active = inhibition above about 52%; also: 0 = median of the neutral control wells
RecA splice inh: Mtb RecA intein splicing inhibition | P9WHJ3 | cell-free RecA intein splicing, fluorescence | inhibition, % (no concentration beside the values) | 290,000 tested, 0.75% active | AID 2221; in the data active = inhibition above about 30%;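 also: 0% = vehicle wells and 100% = reference inhibitor control wells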
BJeLR viability: kills HRASV12-expressing BJeLR cells; BJeLR (HRASV12) viability, CellTiter-Glo ATP luminescence, 48 h; inhibition, % (concentration not given with the values); 300,000 tested, 0.17% active; in the data active = inhibition above about 50%
* hit, by the source's call; nt = not tested or not shown; ! = not active in a repeat.

SMILES	SSB-PriA inh	PrPC TRFRET	PfHsp40 rescue	PrP UTR inh	RecA splice inh	BJeLR viability
Cc1ccc(CNC(=O)CSc2ccc(-c3ccccc3)nn2)cc1	-22	nt	nt	nt	nt	nt
Cn1c2c(c(=O)n(C)c1=O)[C@@]1(C(=O)Nc3ccccc31)C(C#N)=C(N)O2	-1	0	1	-16	34*	4
Cc1cc(C)c(C)c(OCCCOc2cccc3cccnc23)c1	-5	2	93*	-27	18	-4
O=C(COc1cccc(F)c1)Nc1nc(-c2ccccn2)cs1	nt	0	nt	nt	nt	nt
O=C(NCCn1ccnc1-c1ncccn1)Nc1c(F)cccc1F	86*	nt	nt	nt	nt	nt
Cc1cc(Nc2ccc(Br)cc2)c2c([N+](=O)[O-])ccc(C)c2n1	55	nt	nt	nt	nt	nt
O=C(NCCC(=O)N1CCN(c2ccccc2O)CC1)c1ccc(Br)cc1	-4	7	301*	6	-6	2
CCOc1ccccc1NC(=O)CSc1nccn1-c1ccc(C(=O)NCc2cccs2)cc1	40*	nt	nt	nt	nt	nt
COc1ccc(C=C2c3ccccc3C(=O)c3ccccc32)c(OC)c1	nt	-4	0	46	nt	53*
COC(=O)c1cccc2c1-c1ccccc1/C2=N/O	nt	-6	331*	-10	0	4
O=C(NCCCN1CCN(c2ccccc2)CC1)C1(c2ccccc2)CCOCC1	8	nt	nt	nt	nt	nt
COc1ccc2cc(C(=O)NCC3CCN(C(=O)c4cccnc4)CC3)[nH]c2c1	-7	nt	nt	nt	nt	nt
COc1ccccc1NC(=O)N1CCC(CNC(=O)C2CCN(S(C)(=O)=O)CC2)CC1	-17	nt	nt	nt	nt	nt
Oc1ccccc1-c1cc(-c2ccc3c(c2)OCCO3)n[nH]1	2	-3	476*	-32	19	12
C/C=C1\CN2[C@H]3C[C@@]45c6ccccc6N(C)[C@H]4[C@@H]2CC1C3C5O (stereo partly drawn)	-7	nt	nt	nt	nt	nt
CC[C@H](Sc1nc2cc(OC)c(OC)cc2c2nc(C)nn12)C(=O)NC1CCCCC1	-6	nt	nt	nt	nt	nt
O=C(O)c1ccccc1NC(c1ccccc1)c1ccc2cccnc2c1O (stereo not drawn)	9	8	322*	-13	nt	nt
CCn1nc([N+](=O)[O-])c(C(C#N)c2nc3cc(C(F)(F)F)ccc3s2)c(Cl)c1=O (stereo not drawn)	73*	-31	3	-32	4	10
Cc1ccc(C2(C)NC(=O)N(CC(=O)Nc3nc(-c4ccccn4)cs3)C2=O)cc1 (stereo not drawn)	85*	5	0	13	-2	14
CCS(=O)(=O)c1ccccc1C(=O)Nc1ccc2c(c1)C(=O)NC2=O	-2	nt	nt	nt	nt	nt
C/C(=N\NC(=O)c1cc(-c2cccnc2)nc2ccccc12)c1ccc(O)cc1O	nt	10	78*	32	11	22
CS(=O)(=O)C1=NN2C(=N)/C(=C\c3ccc(OC(=O)c4ccco4)cc3)C(=O)N=C2S1	0	-6	1	0	37*	-8
Cc1ccc(C)c(-c2ccc(=O)n(Cc3cccc(Br)c3)n2)c1	-7	-5	3	-12	30*	1
O=C(O)c1ccccc1	-9	9	-2	-8	nt	nt
O=C(Nc1ccccc1F)c1cc(C2CCN(C(=O)Cc3noc4ccccc34)CC2)[nH]n1	62*	nt	nt	nt	nt	nt
SMILES	SSB-PriA inh	PrPC TRFRET	PfHsp40 rescue	PrP UTR inh	RecA splice inh	BJeLR viability
O=C(Cc1ccccc1)NC(Nc1ccc([N+](=O)[O-])cc1)C(Cl)(Cl)Cl (stereo not drawn)	8	nt	nt	nt	nt	nt
COc1ccc2cnn(-c3ccccc3C)c(=O)c2c1OC	-11	-5	136*	-10	-6	-2
CC(=O)NS(=O)(=O)c1ccc(NC(=O)COc2ccc(C(C)(C)C)cc2)cc1	3	nt	nt	nt	nt	nt
CCCCc1ccc2nc(Nc3nc4c(F)cccc4s3)sc2c1	-15	nt	nt	nt	nt	nt
Cc1ccc(SCc2[nH]nc3c2C2(C(=O)Nc4ccc([N+](=O)[O-])cc42)C(C#N)=C(N)O3)cc1 (stereo not drawn)	17	5	0	-5	12	-5
Oc1c(CN2CCOCC2)cc(CN2CCOCC2)cc1CN1CCOCC1	-6	-3	1	4	nt	nt
O=C(c1ccccc1)c1ccc2c3c(cccc13)CC2	-2	nt	nt	nt	nt	nt
Cn1cnc([N+](=O)[O-])c1Sc1nnc(-c2cccnc2)n1C	-6	-1	-1	-26	39*	-5
COc1ccc(NC(=O)CSc2n[nH]c(-c3ccccn3)n2)cc1	67*	-2	0	-10	1	3
CCc1ccccc1NC(=O)N1C[C@H]2C[C@H](C1)c1cccc(=O)n1C2	-5	nt	nt	nt	nt	nt
CC(=O)Nc1cccc(OCC(=O)Nc2ccc(F)cc2)c1	-18	-2	0	-19	1	-13
O=C(Nc1ccccc1-c1csc(-c2ccccc2F)n1)c1ccc(-n2cncn2)nn1	-1	nt	nt	nt	nt	nt
CCc1cccc(C)c1NC(=S)NCc1ccc2c(c1)cc(C)n2C	53*	10	1	-27	6	-7
COc1cc(OC)cc(C(=O)Nc2cnc(N3CCOCC3)nc2N(C)C)c1	-8	nt	nt	nt	nt	nt
Cc1ccc2nc(N3CCN(C(=O)c4ccc(Cl)s4)CC3)sc2c1	-15	nt	nt	nt	nt	nt
C=CCn1c(COc2ccccc2)nnc1SCC(=O)N/N=C/c1cc(Cl)ccc1O	nt	-1	44*	-13	6	-3
CC(=NNC(=O)c1cc(C)nc2ccccc12)c1ccccn1	94*	nt	nt	nt	nt	nt
N#Cc1ccc(Cl)cc1NC(=O)C(=O)NCC1CCN(Cc2cccs2)CC1	-18	nt	nt	nt	nt	nt
CN1C(=O)C(=Cc2ccccc2OCCOc2ccc([N+](=O)[O-])cc2)C(=O)N(C)C1=O	-9	-2	23	-24	3	1
CCc1cc2cccc(C)c2nc1SCC(=O)NC1CCCC1	-12	5	0	-20	-3	4
Cc1ccc(NC(=O)CC(=O)Nc2ccc(C)c(C)c2)cc1C	5	4	2	-10	-1	10
COc1cc([N+](=O)[O-])cc(/C=N/NC(=O)c2cc(C)nc3ccccc23)c1O	nt	-6	32*	-4	7	1
COC(=O)Cn1cnc2c(-c3cccc(Cl)c3)csc2c1=O	-3	nt	nt	nt	nt	nt
COc1ccc(-c2nc(C#N)c(N3CCCC3)o2)cc1	23	nt	nt	nt	nt	nt
CCC(C(=O)N1CCN(c2ccc(-c3ccccn3)nn2)CC1)c1ccccc1 (stereo not drawn)	80*	nt	nt	nt	nt	nt
SMILES	SSB-PriA inh	PrPC TRFRET	PfHsp40 rescue	PrP UTR inh	RecA splice inh	BJeLR viability
COc1ccccc1NC(=O)CSc1n[nH]c(-c2ccccn2)n1	77*	-1	-1	-13	1	5
Cc1ccc(N(CCC#N)C(=O)CCl)cc1C	-10	-7	-1	-42	56*	-3
COC(=O)N1CCC(CNC(=O)C2CC(=O)N(c3ccc(F)cc3)C2)CC1 (stereo not drawn)	-1	nt	nt	nt	nt	nt
Cc1ccc(SCCNC(=O)c2ccc([N+](=O)[O-])c(C)c2)cc1	2	-7	6	-26	0	-1
CC(=O)Nc1cccc(OC(=O)COc2ccc(Br)cc2)c1	-11	-8	0	1	35*	2
CC(C)S(=O)(=O)c1ccc(CC(=O)NCC2CCN(C(=O)c3ccoc3)CC2)cc1	-6	nt	nt	nt	nt	nt
NCC1CCN(C(=O)c2cc3ccccc3o2)CC1	-1	nt	nt	nt	nt	nt
Fc1ccccc1-c1nc(-c2ccccc2)no1	-73	4	-2	-58	1	-4
Cc1ccc(CN2CC(C(=O)N(Cc3nnc(-c4ccccc4Cl)o3)C3CC3)CC2=O)cc1 (stereo not drawn)	-4	0	561*	-30	0	-2
Cc1cccc(C(=O)NC(C)C(=O)Nc2nc(-c3ccccn3)cs2)c1 (stereo not drawn)	100*	nt	nt	nt	nt	nt
COc1cccc(NC(=O)N2CCC(NC(=O)c3ccco3)CC2)c1	-3	2	-1	-33	nt	-5
CC(=O)N(C)C1=C(N2CCOCC2)C(=O)c2ccccc2C1=O	11	nt	0	-6	32*	20
